# According to PubChem BioAssay AID488969 (Vanderbilt High Throughput Screening Facility, 2010):
# In all, about 110,000 compounds were measured (“z-score”: median about -0.1, highest 2% from about 2 on). The sample holds the highest values, similar compounds and a random draw of the others, so the mix is not that of the screen. Calls of active or inactive are those of the source.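 The calls were made as follows: active = z-score in the third read window above 3 or below -3; inactive = the rest.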
# Target: Metabotropic glutamate receptor 8 (Rattus norvegicus) (UniProt P70579)
# Sequence (P70579 whole entry, looked up): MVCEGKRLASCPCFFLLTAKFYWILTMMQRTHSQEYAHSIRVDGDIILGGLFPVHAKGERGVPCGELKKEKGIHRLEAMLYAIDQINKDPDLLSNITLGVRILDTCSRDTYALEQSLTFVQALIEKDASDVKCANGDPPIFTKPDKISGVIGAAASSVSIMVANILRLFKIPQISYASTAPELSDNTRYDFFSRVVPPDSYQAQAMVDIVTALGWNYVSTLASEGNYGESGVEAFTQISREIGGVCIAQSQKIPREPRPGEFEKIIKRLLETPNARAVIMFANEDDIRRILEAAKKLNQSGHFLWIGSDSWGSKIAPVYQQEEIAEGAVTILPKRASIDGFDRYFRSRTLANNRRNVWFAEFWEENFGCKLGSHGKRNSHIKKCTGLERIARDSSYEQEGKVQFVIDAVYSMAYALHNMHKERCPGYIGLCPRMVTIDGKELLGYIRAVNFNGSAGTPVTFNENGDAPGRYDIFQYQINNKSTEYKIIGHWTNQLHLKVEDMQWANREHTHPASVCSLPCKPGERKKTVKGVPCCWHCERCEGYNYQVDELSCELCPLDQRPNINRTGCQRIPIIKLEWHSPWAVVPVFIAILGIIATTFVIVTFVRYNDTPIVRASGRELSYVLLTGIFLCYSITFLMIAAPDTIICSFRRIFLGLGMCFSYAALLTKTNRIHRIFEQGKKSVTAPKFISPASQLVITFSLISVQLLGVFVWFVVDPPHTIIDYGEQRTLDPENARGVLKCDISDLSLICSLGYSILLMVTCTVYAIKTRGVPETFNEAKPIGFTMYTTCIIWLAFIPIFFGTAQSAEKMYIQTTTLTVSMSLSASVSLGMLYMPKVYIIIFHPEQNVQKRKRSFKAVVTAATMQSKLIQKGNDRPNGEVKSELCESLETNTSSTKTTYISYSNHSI
# Experiment: rat mGluR8 modulators via GIRK flux, primary screen, cell-based, thallium flux, HTS (AID 488969)
# Conditions: HEK293 rat mGluR8, GIRK (G protein-gated inwardly rectifying potassium channel) thallium flux, FluoZin2; at 10 µM; stronger effect = higher value; submaximal glutamate (EC20) added with thallium
row,SMILES,z-score
1,O=C1NC(=S)S/C1=C\c1ccc(SCc2ccccc2)o1,6.47 (active)
2,Cc1cc2ccccc2n2c(SCC(=O)N3CCc4ccccc4C3)nnc12,0.115
3,COc1ccc(N(C(=O)Cn2nnc(-c3ccc(Cl)cc3)n2)C(C(=O)NCC2CCCO2)c2ccc(C)cc2)cc1 (configuration not stated),-0.126
4,Cc1ccc2oc(-c3cccc(NC(=S)NC(=O)c4cccs4)c3)nc2c1,3.78 (active)
5,O=C(NNc1cccc(Cl)n1)c1cccnc1Cl,-0.00142
6,COn1c(=O)c(-c2cccs2)[n+]([O-])c2ccccc21,1.16
7,CCCc1cc(=O)[nH]c(/N=C(/NC(=O)c2ccccc2)Nc2ccc3c(c2)OCCO3)n1,-0.0513
8,NC(=S)N=Nc1c(O)n(Cc2ccccc2)c2ccccc12,0.17
9,Cn1sc(NC(=O)c2ccc(Cl)cc2)nc1=O,0.266
10,O=C(Nc1cccc(-c2nnc(-c3ccccc3)o2)c1)C1CCCO1 (configuration not stated),3
11,COc1ccc2nc(NC(=O)CN3CCN(C)CC3)sc2c1,0.194
12,CCN(C(=O)CN1CCN(c2ccccc2O)CC1)c1c(N)n(Cc2ccccc2)c(=O)[nH]c1=O,14.3 (active)
13,Cc1ccc(CNC(=O)COC(=O)CSc2cc(C)c(Br)cc2C)cc1,0.22
14,S=C1NC(c2ccccc2)N2C(=S)NC(c3ccccc3)N12 (configuration not stated),-1.08
15,CCN(CC)c1ccc2cc(C=O)c(=O)oc2c1,17.6 (active)
16,Cc1cccc(C)c1NC(=O)CSc1nc2ccccc2c(=O)[nH]1,0.493
17,O=C(Nc1ccc(OC(F)(F)F)cc1)c1n[nH]c(Cn2cncn2)n1,-0.0524
18,CN1CCN(/C=C2\SC(=S)NC2=O)CC1,-0.54
19,O=C(Nc1ccccc1C(=O)O)c1cccc(F)c1,-0.262

row,SMILES,z-score
1,CCS(=O)(=O)c1ccc(S(=O)(=O)CC)s1,-0.137
2,COc1ccc(C(=O)N(NC(=O)Oc2ccccc2)C(C)(C)C)cc1,0.485
3,O=C(Cc1cccs1)NCc1cccnc1,0.742
4,O=C(Nc1nnc(-c2ccc(Cl)cc2)o1)c1cccc(N2C(=O)CCC2=O)c1,3.29 (active)
5,Cc1ccc(C2=[N+]([O-])C3(CCCCC3=O)N(O)C2(C)C)cc1 (configuration not stated),0.0871
6,COc1ccc(/C=c2\s/c(=C/C(=O)c3ccc(C)cc3)[nH]c2=O)c(OC)c1,0.0664
7,CC(C)=C1C2CCC1C1C(=O)N(NC(=O)COc3ccc(Cl)c(C)c3)C(=O)C21 (configuration not stated),-0.481
8,Cc1onc(-c2ccccc2)c1C(=O)Nc1cccc2nsnc12,-0.396
9,Cc1cccc(N2C(=S)N=C(Nc3c(C)cccc3C)C23CCOC(C)(C)C3)c1 (configuration not stated),-0.179
10,CCc1c(C(=O)Nc2nnc(C3CC3)s2)csc1C,1.09
11,CCCN(CCC)CCNC(=O)CS(=O)Cc1nc(-c2ccc(C)cc2)oc1C (configuration not stated),1.19
12,COc1ccccc1N1CCc2c(C)nc3c(OC)cccc3c21,-0.0829
13,O=C(NNC(=O)c1sc2cccc(Cl)c2c1Cl)Nc1ccccc1,-0.00877
14,S=C(Nc1ccccc1)Nc1ccc(Cl)cc1Cl,1.43
15,COc1ccccc1/C=C/C=N\N1CCN(Cc2ccccc2Cl)CC1,5.52 (active)
16,COc1cc(/C=C2/C(=O)N(c3ccccc3)N=C2C)ccc1OS(=O)(=O)c1ccccc1,-0.322
17,O=C(CCC(=O)Nc1ccccc1)NNC(=O)C(c1ccccc1)c1ccccc1,0.336
18,CC(C)NC(=O)c1ccccc1N(Cc1ccccc1)S(C)(=O)=O,0.373
19,COCCN(C(=O)Cc1cccs1)C(C(=O)NCc1ccc(OC)cc1)c1ccc(OC)cc1 (configuration not stated),-0.202

row,SMILES,z-score
1,CC1(C)Cc2nc3[nH]c(=S)n(-c4ccccc4)c(=O)c3cc2CO1,-0.126
2,COc1cccc2sc(Nc3nc4ccc(NC(C)=O)cc4s3)nc12,-0.147
3,Cc1ccc(C(=O)OCC(=O)Nc2sc3c(c2C#N)CCC3)cc1,-0.0585
4,CN(C)S(=O)(=O)c1cccc(NC(=O)COc2cccc(C#N)c2)c1,3.82 (active)
5,O=C(CSc1nc2ccccc2c(=O)n1-c1ccc(F)cc1)Nc1ccc(N2CCOCC2)cc1,-0.000577
6,COCCNC(=O)CN(C(=O)CCC(=O)Nc1cc(C)on1)c1cccc(C)c1C,-0.171
7,CCCCCCCCCn1c2c(c(=N)c3c1CCC3)CCC2,4.64 (active)
8,CC(C)Cn1c(=O)c(C2=NS(=O)(=O)c3ccccc3N2)c(O)c2ccccc21,5.83 (active)
9,COCc1c(C(=O)N2CCN(c3ccc(C(F)(F)F)cn3)CC2)oc2ccccc12,-0.0186
10,O=c1[nH]cnc2scc(-c3ccc(F)cc3)c12,-0.0775
11,Nn1c(SCc2ccccc2)nnc1-c1ccccn1,0.00631
12,O=C(NCCc1ccccc1)c1ccco1,-0.2
13,CCNC(=S)N/N=C1\CCCCc2ccccc21,1.57
14,Cc1ccc(NC(=O)COc2ccccc2)c(NC(=O)c2ccccc2C)c1,0.00484
15,COc1ccc(S(=O)(=O)N(Cc2nc3ccccc3c(=O)[nH]2)C2CCCC2)cc1,2.49
16,CCC(=O)Nc1nnc(-c2ccc(OC)cc2)o1,-0.442
17,Cc1cc2nnc(SC(C)C)n2c2ccccc12,-1.9
18,O=C(Nc1cccc(-c2nnc(-c3ccccc3)o2)c1)C1CCCCC1,-0.0325
19,Cc1ccc(-n2ncc3c(SCc4cccc(C)c4)ncnc32)cc1,2.66
